Reference: PubChem BioAssay AID1835 (Johns Hopkins Ion Channel Center, 2009)
In all, about 2,400 compounds went through this assay and about 750 (31%) were called active. The list shows a part of the results. A number with no mark means an inactive call.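 How the source made its calls: active means median signal gain over dofetilide-blocked control wells reaching their mean plus 3 SD, so readout 1 at least 0; inactive means the rest.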

What follows are compounds tested against Voltage-gated inwardly rectifying potassium channel KCNH2 (Homo sapiens) (UniProt Q12809) (assay: hERG protection against dofetilide inhibition, confirmation, cell-based, thallium flux, duplicate retest, dofetilide IC70 (AID 1835)). Details: hERG cell line, FluxOR thallium flux, dofetilide-blocked; at 10 µM; stronger effect = higher value.
Chain of Voltage-gated inwardly rectifying potassium channel KCNH2 (Homo sapiens) (Q12809 whole entry, looked up): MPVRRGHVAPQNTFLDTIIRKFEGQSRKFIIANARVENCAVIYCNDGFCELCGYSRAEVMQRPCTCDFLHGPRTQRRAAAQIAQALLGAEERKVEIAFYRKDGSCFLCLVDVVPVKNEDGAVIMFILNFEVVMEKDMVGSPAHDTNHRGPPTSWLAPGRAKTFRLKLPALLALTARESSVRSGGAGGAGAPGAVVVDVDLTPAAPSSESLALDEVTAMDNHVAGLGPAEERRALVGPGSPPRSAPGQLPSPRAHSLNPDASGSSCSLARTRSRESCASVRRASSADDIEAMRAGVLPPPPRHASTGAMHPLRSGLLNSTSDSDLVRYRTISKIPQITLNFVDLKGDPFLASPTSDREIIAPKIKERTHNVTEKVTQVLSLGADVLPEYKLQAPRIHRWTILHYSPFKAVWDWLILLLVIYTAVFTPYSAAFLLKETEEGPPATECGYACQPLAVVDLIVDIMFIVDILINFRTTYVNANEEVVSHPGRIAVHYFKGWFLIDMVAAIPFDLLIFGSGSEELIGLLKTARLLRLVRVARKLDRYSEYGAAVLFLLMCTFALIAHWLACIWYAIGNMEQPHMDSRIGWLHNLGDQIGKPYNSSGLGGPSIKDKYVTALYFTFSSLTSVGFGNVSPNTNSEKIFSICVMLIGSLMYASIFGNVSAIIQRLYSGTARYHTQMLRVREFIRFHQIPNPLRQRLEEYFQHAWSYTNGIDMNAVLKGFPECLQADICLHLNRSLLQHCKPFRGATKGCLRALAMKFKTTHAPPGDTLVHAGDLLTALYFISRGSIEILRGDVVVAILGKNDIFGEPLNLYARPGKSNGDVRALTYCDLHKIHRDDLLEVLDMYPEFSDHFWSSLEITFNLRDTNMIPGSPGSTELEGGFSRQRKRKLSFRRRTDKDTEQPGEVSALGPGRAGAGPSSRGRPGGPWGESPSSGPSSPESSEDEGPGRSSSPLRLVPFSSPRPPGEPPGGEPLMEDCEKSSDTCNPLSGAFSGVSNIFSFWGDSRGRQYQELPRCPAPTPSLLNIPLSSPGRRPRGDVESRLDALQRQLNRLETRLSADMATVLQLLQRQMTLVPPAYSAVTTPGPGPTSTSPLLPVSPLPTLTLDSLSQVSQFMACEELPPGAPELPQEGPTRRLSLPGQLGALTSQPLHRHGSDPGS

SMILES | activity increase over dofetilide control, less the hit threshold
Cc1ccc(NC(=S)N2CCN(c3ccccc3F)CC2)c(C)c1 | -8%
CCCn1nnnc1NC(=O)c1cc(Cl)ccc1Cl | -8%
CCCc1cc(C(=O)NNC(=S)Nc2cccc(C)c2)cs1 | -22%
CCOC(=O)c1c(NC(=O)/C=C/c2ccco2)sc(C)c1C | -14%
O=C(CN1C(=O)COc2ccccc21)NCCCN1CCOCC1 | -2%
CCn1c(SCC(=O)NC(=O)NCc2ccco2)nc2sc(C)c(C)c2c1=O | 18% (active)
Oc1c(Br)cc(Br)cc1C=Nc1cccc2ncccc12 | -7%
COc1cc(NC(=O)c2cc(-c3cccnc3)nc3ccc(C)cc23)c(OC)cc1Cl | -17%
O=C(N/N=C/c1cc(Cl)ccc1O)c1ccccc1Br | -3%
COc1ccc(CCNC(=O)CSc2ccc3nnc(CCNC(=O)c4ccccc4)n3n2)cc1OC | -13%
O=C(NC(=S)N(CCCCO)C1CCCCC1)c1sc2ccccc2c1Cl | 29% (active)
CCOC(=O)C1=C(c2ccccc2)NC(=O)NC1c1ccc(OC)c(OC)c1 (stereo unspecified) | -6%
Cc1ccc(CC23CN4CCN(CC(C4)C2O)C3)c(C)c1 (stereo unspecified) | -14%
O=C(CSCc1cnn(-c2ccccc2)c1-n1cccc1)NCc1cccnc1 | -22%
Cc1ccc(S(=O)(=O)NC(=S)NC2CCCCC2)cc1 | 3% (active)
S=c1[nH]c2cc(-c3ccccc3)ccc2o1 | 84% (active)
C=C(C)Cc1c(C)nc(-c2ccccc2)[nH]c1=O | -19%
Cc1cc(C)c(-c2c(O)c3c(n(C)c2=O)CC(C)(C)CC3=O)c(C)c1 | -16%
C=CCn1c(=S)[nH]c2scc(-c3cccs3)c2c1=O | 90% (active)
C/C(=C\C(=O)c1ccccc1)NNC(=O)c1ccc(Cl)cc1 | 3% (active)
CCc1c(C)nc(SC)n(CC#N)c1=O | -2%
Cc1ccc(N/C=C/C(=O)c2cccs2)cc1 | -15%
O=C(c1cccc(C(F)(F)F)c1)C1CCCN(C(=O)CCn2cnnn2)C1 (stereo unspecified) | -3%
COc1ccc(-c2nc(=S)c3c([nH]2)Oc2ccc(C)cc2C3)cc1O | -22%
Cc1ccc(-c2nc3c(Cl)cc(Cl)cc3c(=O)n2O)cc1 | 83% (active)
N#CC(=C1SC=CS1)c1nc(-c2ccccc2)cs1 | -7%

SMILES | activity increase over dofetilide control, less the hit threshold
O=C(c1ccccc1)c1nccn1-c1ccc(Cl)nn1 | -11%
COC(=O)CSc1nc2c(c(-c3ccc(C)o3)c1C#N)CCCC2 | -18%
O=C(NC(=S)Nc1cc(C(F)(F)F)ccc1Cl)c1ccccc1 | 1% (active)
N#CCCN(Cc1ccccc1)C(=S)NC(=O)c1ccccc1 | -3%
O=C(NN1C(=O)C2C(c3ccccc3)C=CC(c3ccccc3)C2C1=O)c1cccc(Br)c1 (stereo unspecified) | -54%
O=C(NC(=S)N1CCN(c2ccc(Cl)cc2[N+](=O)[O-])CC1)c1cccs1 | 12% (active)
S=c1[nH]c(-c2ccccc2)cn1/N=C/c1cccc2ccccc12 | 2% (active)
COC(=O)C1=NN(C(=O)c2ccc(Cl)cc2)C(O)(c2ccccc2)C1 (stereo unspecified) | 74% (active)
CCCn1c(=S)[nH]c2sc3c(c2c1=O)CCCC3 | 76% (active)
COc1ccc(NC(=O)CSCC(=O)Oc2c(OC)cccc2OC)cc1 | -26%
O=C(NC(=S)Nc1ccccn1)c1cc(-c2ccccc2)nc2ccccc12 | 1% (active)
O=C(Nc1nnc(-c2ccccc2)o1)c1ccc(Cl)cc1 | -19%
CCCCNC(=S)NNC(=O)c1ccc2c(c1)OCO2 | -13%
O=C1CC(c2ccco2)CC2=C1C1c3ccccc3C(=O)N1c1ccccc1N2 (stereo unspecified) | -3%
CCCCN(C(=O)CNC(=O)c1cccs1)C(C(=O)NC1CCCC1)c1ccncc1 (stereo unspecified) | -6%
CCCCNC(=S)NC(=O)c1ccc([N+](=O)[O-])cc1 | -4%
Cc1ccccc1C(=O)NC(=S)Nc1sc2c(c1C#N)CCC(C)C2 (stereo unspecified) | -13%
CC(=O)NCCc1nc2cc(NC(=O)c3ccc(Cl)cc3)ccc2n1C | -9%
C/C(=N\Nc1nc2ccccc2s1)c1ccc(Br)s1 | -11%
Cc1ccc(CN2CCN(CC(=O)NC(C)c3ccc4c(c3)OCCO4)C2=O)cc1 (stereo unspecified) | -9%
COc1cccc2sc(Nc3nnc(-c4cccs4)o3)nc12 | 52% (active)
O=C(Nc1ccccc1C(=O)O)c1cccc(NC(=O)c2ccco2)c1 | -3%
Cc1ccc(Nc2nc(C)cs2)cc1 | -16%
S=c1[nH]nc(-c2ccco2)n1/N=C/C(Cl)=C/c1ccccc1 | -14%
CCC1(c2ccccc2)NC(=S)N(c2ccc(C)cc2)N1 (stereo unspecified) | 113% (active)
